Experimental data published in PubChem BioAssay.
Several values for one entry are separate records, joined by “and”; a condition that tells them apart may be missing. Equal entries are not always repeated. Activity calls are given as the source filed them.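 Rule for the calls, unless noted: active = compounds whose cell count with miR-34 switched on is under 0.7 times the count with it off; inactive = the rest.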

Key:
[1] = system: Aerobactin synthetase IucA (Klebsiella pneumoniae); test: IucA aerobactin synthetase inhibitors, biochemical, Tocris library, absorbance (AID 1345561; call rule not given here;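 note: 100% = enzyme without compound and 0% = no enzyme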); conditions: purified IucA enzyme assay, absorbance (OD) read-out; stronger effect = lower value;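 tested at 8 µM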
[2] = sensitizers of A549 cells to miR-34 induction, primary screen, imaging, A549 dox-inducible miR-34, nuclei and caspase counts (AID 1347080); conditions: A549 miR-34 inducible, Hoechst nuclei count, 48 h
[3] = viability rescue of complex I mutant cybrids, primary screen, cell-based, galactose medium, ATP luminescence (AID 1645843;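 active = z-score of at least 1.8 in each of two replicates, scored against plate mean and spread of sample wells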;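 note: positive z means more ATP and so rescue of galactose-driven cybrid death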); conditions: complex I mutant cybrid cells, 72 h, stronger effect = higher value
[4] = stronger effect = lower value, cell number ratio, induced over uninduced
[5] = measured here: relative caspase fold change +Dox/-Dox
[6] = measured here: total cells with miR-34 induction, stronger effect = lower value
[7] = measured here: total cells without miR-34 induction

| SMILES | remaining activity [1] | fold change [2, 4] | fold change [2, 5] | cell count [2, 6] | cell count [2, 7] | z-score [3] |
| --- | --- | --- | --- | --- | --- | --- |
| NCCCCCc1cnc[nH]1 | 118% (inactive) | 0.92 (inactive) | 0.639 | 9140 | 9930 | -0.155 (inactive) |
| C[C@]12CC[C@@H]3c4ccc(O)cc4C[C@@H](CCCCCCCCCS(=O)CCCC(F)(F)C(F)(F)F)C3[C@@H]1CC[C@@H]2O (some centres not stated) | 117% (inactive) | 0.929 (inactive) | 0.852 | 6320 | 6800 | 0.9 (inactive) |
| OC(c1ccccc1)C1CCN(CCc2ccccc2)CC1 (configuration not stated) | 96.8% (inactive) | 0.917 (inactive) | 0.92 | 8660 | 9440 | -0.035 (inactive) |
| COC(=O)/C=C/c1cccc(N(Cc2ccc(-c3ccc(N(C)C)cc3)cc2)C(=O)C2CCCCC2)c1 | 97.3% (inactive) | 0.926 (inactive) | 1.8 | 7630 | 8240 | 0.225 (inactive) |
| NC(C(=O)O)c1ccc(C(=O)O)c(C(=O)O)c1 (configuration not stated) | 109% (inactive) | 0.922 (inactive) | 0.667 | 8080 | 8760 | 0.13 (inactive) |
| COc1cc(N)c(Cl)cc1C(=O)OCCCN1CCCCC1 | 102% (inactive) | 0.975 (inactive) | 0.823 | 9460 | 9700 | 0.255 (inactive) |
| COc1cc(COc2cc(N)c(Cl)cc2C(=O)CCC2CCN(CCNS(C)(=O)=O)CC2)cc(OC)c1 | 100% (inactive) | 0.842 (inactive) | 1.5 | 3930 | 4660 | -0.81 (inactive) |
| OC[C@H]1O[C@@H](n2cnc3c(NC4CCCC4)ncnc32)[C@H](O)[C@@H]1O | 123% (inactive) | 0.882 (inactive) | 0.89 | 9040 | 10200 | 0.51 (inactive) |
| O=C(Nc1cccc2cccnc12)c1ccc(N2C(=O)[C@@H]3[C@H](C2=O)[C@@H]2C=C[C@H]3C2)cc1 | 115% (inactive) | 1 (inactive) | 0.754 | 6560 | 6550 | -0.025 (inactive) |
| CN1C[C@H]2c3ccccc3Oc3ccc(Cl)cc3[C@@H]2C1 (racemic) | 109% (inactive) | 0.868 (inactive) | 2.03 | 5560 | 6410 | -0.745 (inactive) |
| O[C@@H]1[C@H](O)[C@@H](CCl)O[C@H]1n1cnc2c(NC3CC4CCC3C4)ncnc21 (some centres not stated) | 108% (inactive) | 0.921 (inactive) | 1.85 | 8570 | 9310 | 1.96 (inactive) |
| C=CCN1CCN(c2nc3ccccc3nc2C#N)CC1 | 112% (inactive) | 0.901 (inactive) | 1.37 | 8950 | 9930 | 0.335 (inactive) |
| O=C(NCCCCN1CCN(c2cccc(Cl)c2Cl)CC1)c1ccc2c(c1)Cc1ccccc1-2 | 111% (inactive) | 0.929 (inactive) | 1.33 | 8390 | 9030 | -0.17 (inactive) |
| CC(=O)N1CCN(C)CC1 | 118% (inactive) | 0.971 (inactive) | 0.837 | 8470 | 8720 | 0.29 (inactive) |
| Cc1cc(C)c(N(Cc2ccccc2)S(=O)(=O)c2ccc(OCCNC(=O)c3cc4ccccc4o3)cc2)c(C(=O)NO)c1 | 101% (inactive) | 0.895 (inactive) | 0.617 | 2050 | 2290 | -0.695 (inactive) |
| O=C(O)COc1cccc(-c2ocnc2-c2nc(-c3ccccc3)c(-c3ccccc3)o2)c1 | 118% (inactive) | 0.961 (inactive) | 0.827 | 8540 | 8890 | 0.465 (inactive) |
| CCCCNC(=O)[C@@H]1Cc2ccccc2N1C(=O)[C@@H](N)CC | 110% (inactive) | 0.978 (inactive) | 1.76 | 9030 | 9230 | 0.245 (inactive) |
| CCCCCS(=O)(=O)CCCCCCCCCCn1c(-c2ccc(O)cc2)c(C)c2cc(O)ccc21 | 96.6% (inactive) | 1.01 (inactive) | 0.732 | 1420 | 1410 | -0.685 (inactive) |
| COc1cccc(CCc2ccccc2OCC[C@@H]2C[C@@H](O)CN2C)c1 | 109% (inactive) | 1.04 (inactive) | 0.632 | 7340 | 7050 | -0.705 (inactive) |
| CN(C)C(=O)C(=O)c1cn(C)c2cc(Cl)c(C(=O)N3CCC(Cc4ccc(F)cc4)CC3)cc12 | 118% (inactive) | 1.09 (inactive) | 0.88 | 4920 | 4530 | -0.96 (inactive) |
| Cc1ccc(CC2(O)CCN(CCOc3ccc(O)cc3)CC2)cc1 | 89.8% (inactive) | 0.939 (inactive) | 2.38 | 7760 | 8270 | -0.49 (inactive) |
| NC(=NC1C2CC3CC(C2)CC1C3)Nc1ccc(I)cc1 (configuration not stated) | 126% (inactive) | 1.12 (inactive) | 0.649 | 2830 | 2540 | -0.39 (inactive) |
| CCCCCCCC/C=C\CCCCCCCC(=O)N[C@@H](CO)Cc1ccc(O)cc1 | 129% (inactive) | 0.903 (inactive) and 0.933 (inactive) | 1.11 and 0.626 | 5590 and 5540 | 6200 and 5940 | -0.83 (inactive) |
| Cc1c(C2CCN(CCc3ccccc3)CC2)noc1-c1ccc(Cl)cc1 | 92.3% (inactive) | 0.891 (inactive) | 0.892 | 6770 | 7590 | -0.21 (inactive) |

| SMILES | remaining activity [1] | fold change [2, 4] | fold change [2, 5] | cell count [2, 6] | cell count [2, 7] | z-score [3] |
| --- | --- | --- | --- | --- | --- | --- |
| CC(C)[C@H](NS(=O)(=O)c1ccc(-c2ccc(Br)cc2)cc1)C(=O)O | 100% (inactive) | 0.908 (inactive) | 1.47 | 8980 | 9890 | 0.745 (inactive) |
| N#Cc1cc2[nH]c(=O)c(=O)[nH]c2cc1[N+](=O)[O-] | 113% (inactive) | 0.891 (inactive) | 1.62 | 9010 | 10100 | 0.095 (inactive) |
| COc1ccc(-c2ccc(=N)n(CCCC(=O)O)n2)cc1 | 122% (inactive) | 0.902 (inactive) | 0.531 | 8640 | 9580 | -0.295 (inactive) |
| Cc1ccc2c(=O)c3ccccc3n(CCCN)c2c1C | 96.6% (inactive) | 1.17 (inactive) | 1.36 | 2370 | 2020 | -0.58 (inactive) |
| c1ccc(N2CCN(CCCOc3ccc4c(c3)OCO4)CC2)cc1 | 103% (inactive) | 0.912 (inactive) | 0.762 | 8370 | 9180 | 0.385 (inactive) |
| COC(=O)Nc1ccc2[nH]cc(CCNC(C)=O)c2c1 | 121% (inactive) | 0.99 (inactive) | 0.823 | 8200 | 8280 | -0.205 (inactive) |
| N#Cc1ccc(NCCNCC(=O)N2CCC[C@H]2C#N)nc1 | 110% (inactive) | 0.825 (inactive) | 2.19 | 8330 | 10100 | 0.41 (inactive) |
| N[C@H](C(=O)O)c1ccc(C(=O)O)c(C(=O)O)c1 | 126% (inactive) | 0.986 (inactive) | 0.559 | 9860 | 10000 | -0.145 (inactive) |
| O=C1c2ccccc2CCC1CNCCc1ccc(O)cc1 (configuration not stated) | 104% (inactive) | 0.994 (inactive) | 0.835 | 8920 | 8970 | -1.23 (inactive) |
| Cc1noc(NS(=O)(=O)c2cccc3c(N(C)C)cccc23)c1C | 116% (inactive) | 0.967 (inactive) | 0.84 | 8350 | 8630 | -0.135 (inactive) |
| C1CC[C@H]2[N]=[Pt]=[N][C@@H]2C1.O=C(O)C(=O)O | 86.1% (inactive) | 0.928 (inactive) | 1.09 | 4040 | 4350 | 3.04 (active) |
| Cc1c[nH]c(=O)n(CCCN2CCN(c3ccccc3OCC(F)(F)F)CC2)c1=O | 126% (inactive) | 0.952 (inactive) | 0.729 | 10000 | 10500 | -0.38 (inactive) |
| c1ccc(N2CCN(Cc3nc4ccccc4[nH]3)CC2)nc1 | 78.8% (inactive) | 0.909 (inactive) | 2.02 | 8260 | 9090 | 0.04 (inactive) |
| Nc1nc2c(nc(Br)n2[C@@H]2O[C@@H]3COP(=O)(O)O[C@H]3[C@H]2O)c(=O)[nH]1 | 113% (inactive) | 0.972 (inactive) | 0.761 | 9650 | 9930 | -0.25 (inactive) |
| N#C/C(=C\c1ccc(O)c(O)c1)C(=O)NCCCCc1ccccc1 | 95.7% (inactive) | 0.982 (inactive) | 1.09 | 7480 | 7610 | -0.725 (inactive) |
| O=C(c1ccc2c(c1)OCO2)N1CCCCC1 | 118% (inactive) | 0.987 (inactive) | 0.905 | 9020 | 9140 | -0.205 (inactive) |
| CO[C@]12C[C@@H](COC(=O)c3cncc(Br)c3)CN(C)[C@@H]1CC1=CN(C)C3C=CC=C2C13 (some centres not stated) | 107% (inactive) | 0.94 (inactive) | 0.794 | 7700 | 8200 | 0.455 (inactive) |
| CN1CCN(C2=Cc3ccccc3Oc3ccc(Cl)cc32)CC1 | 104% (inactive) | 0.963 (inactive) | 0.764 | 6800 | 7060 | -0.9 (inactive) |
| CC#CCOC(=O)C1=CCCN(C)C1 | 109% (inactive) | 0.936 (inactive) | 0.732 | 8580 | 9170 | -0.46 (inactive) |
| N#Cc1ccccc1OCC(O)CNCCNC(=O)Nc1ccccc1 (configuration not stated) | 118% (inactive) | 0.847 (inactive) | 1.36 | 8970 | 10600 | -0.64 (inactive) |
| CCn1c(=O)[nH]c2ccccc21 | 111% (inactive) | 0.854 (inactive) | 1.07 | 7770 | 9100 | -0.455 (inactive) |
| CC(N)=NCCCC[C@H](N)C(=O)O | 91.3% (inactive) | 0.958 (inactive) | 0.902 | 8960 | 9350 | 0.135 (inactive) |
| Cc1nnc(-c2ccc3occ(-c4ccc(S(C)=O)cc4)c3c2)o1 (configuration not stated) | 113% (inactive) | 0.855 (inactive) | 1.35 | 4510 | 5270 | -0.44 (inactive) |
